This is part of a sample that, as a whole, favours compounds with a hit. Of some 83,000 tested, about 20% had one in any assay.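 Single-concentration screen, 48 h exposure, 96-well plates. Endpoint: percent growth. Below 10 = active.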 A number with no mark means an inactive call. The source made the active and inactive calls.

Among the test systems are HCT-15 colon; HT29 colon; SNB-75 CNS; SNB-19 CNS; U251 CNS; PC-3 prostate; SK-MEL-5 melanoma; UACC-62 melanoma; LOX IMVI melanoma; SK-MEL-28 melanoma; SK-MEL-2 melanoma; EKVX NSCLC; SN12C renal; UO-31 renal; TK-10 renal; ACHN renal; CAKI-1 renal; A498 renal; CCRF-CEM leukemia; MOLT-4 leukemia.
Holding throughout (assay): NCI-60 one-dose screen, 48 h (100 = growth as untreated, 0 = no growth, -100 = all killed)
Holding throughout (details): 10 µM

As to `COc1ccc2[nH]cc(/C=N/Nc3ccc(Br)cn3)c2c1`, the growth in the assay with HCT-15 colon was 6.98% (active); in the assay with HT29 colon it was 23.3%; with SNB-75 CNS, 43.7%; with SNB-19 CNS, 51.2%; in the assay on U251 CNS, 20.1%; in the assay with PC-3 prostate, 23%. Besides, the growth in the assay with SK-MEL-5 melanoma is 21.9%; with UACC-62 melanoma it was 51.3%; in the assay on LOX IMVI melanoma it was 7.7% (active); in the assay on SK-MEL-28 melanoma, 61.5%; with SK-MEL-2 melanoma, 73.5%; with EKVX NSCLC, 22.9%. Also, the growth was 23.7% in the assay with SN12C renal; 11% in the assay on UO-31 renal; 54% in the assay on TK-10 renal; 26.7% in the assay with ACHN renal; 30.9% with CAKI-1 renal; 50.7% in the assay with A498 renal. In addition, the growth in the assay with CCRF-CEM leukemia was 11.2%; in the assay with MOLT-4 leukemia, 24.6%.
In the case of `O/N=C(\CSc1nnc(-c2c[nH]c3ccccc23)n1-c1ccccc1)c1ccc(Cl)cc1`, the growth in the assay with HCT-15 colon is -48.1% (active); with HT29 colon, 4.47% (active); in the assay with SNB-75 CNS, 48%; with SNB-19 CNS it was 17.4%; in the assay on U251 CNS it was 30.5%; with PC-3 prostate, -38% (active). Moreover, the growth in the assay with SK-MEL-5 melanoma was 21.2%; with UACC-62 melanoma, -43.2% (active); with LOX IMVI melanoma, -89.3% (active); with SK-MEL-28 melanoma, 21.2%; in the assay on SK-MEL-2 melanoma it was 20.1%; with EKVX NSCLC, 2.05% (active). Also, the growth is -16.2% (active) in the assay on SN12C renal; 34.4% in the assay with UO-31 renal; -23.2% (active) in the assay on TK-10 renal; 3.34% (active) with ACHN renal; 83.7% with A498 renal; -5.19% (active) in the assay with CCRF-CEM leukemia. The growth in the assay with MOLT-4 leukemia is -7.37% (active).
For the molecule `COc1cc(C2CC(c3ccccc3)=Nc3c(N)nc(N)nc3N2)ccc1Oc1nc(Nc2ccc(F)cc2)nc(N(C)C)n1` (stereo unspecified), the growth was 20.8% with HCT-15 colon; 24.7% with HT29 colon; 61% with SNB-75 CNS; 62.2% with SNB-19 CNS; 56.3% with U251 CNS; 40.7% with PC-3 prostate. Besides, the growth in the assay with SK-MEL-5 melanoma is -97.8% (active); in the assay on UACC-62 melanoma, 48.5%; in the assay with LOX IMVI melanoma, 23.2%; with SK-MEL-28 melanoma, 67.8%; with SK-MEL-2 melanoma, 54.5%; with EKVX NSCLC it was 50.2%. Moreover, the growth with SN12C renal was 64.6%; with UO-31 renal it was 46.6%; in the assay on TK-10 renal, 82.6%; with ACHN renal, 38.5%; with CAKI-1 renal, 39.3%; in the assay with A498 renal it was 94.4%. Moreover, the values for the growth in the assay with CCRF-CEM leukemia and with MOLT-4 leukemia were 25.4% and 1.45% (active), respectively.
In the case of `CC(=O)Nc1ccc(-c2cn(-c3cccc(C(=O)Nc4ccc(Cl)c(C(F)(F)F)c4)c3)nn2)cn1`, the growth in the assay with HCT-15 colon is -57.8% (active); in the assay on HT29 colon, -50.3% (active); in the assay with SNB-75 CNS, 88%; with SNB-19 CNS, -35.3% (active); in the assay with U251 CNS, -59.5% (active); in the assay with PC-3 prostate it was 1.58% (active). The growth with SK-MEL-5 melanoma was 38.5%; in the assay with UACC-62 melanoma, -62.4% (active); with LOX IMVI melanoma, -90.8% (active); in the assay with SK-MEL-28 melanoma, -80.6% (active); in the assay with SK-MEL-2 melanoma it was -38.3% (active); in the assay with EKVX NSCLC it was -30.2% (active). In addition, the growth with SN12C renal is -48.4% (active); in the assay on UO-31 renal, -56% (active); in the assay on TK-10 renal, -18% (active); in the assay on ACHN renal, -52.5% (active); with A498 renal it was -63.1% (active); with CCRF-CEM leukemia, 30%. Also, the growth in the assay with MOLT-4 leukemia was 7.02% (active).
On to `Cc1ccn2c(C(=O)c3ccc(Br)cc3)cc(-c3cc(-c4ccc(N(C)C)cc4)c(C#N)c(N)n3)c2c1`, for which the growth with HCT-15 colon was 39.7%; in the assay on HT29 colon, 34.6%; in the assay with SNB-75 CNS it was 118%; with SNB-19 CNS, 67.8%; with U251 CNS, 19.9%; in the assay on PC-3 prostate it was 64.4%. Besides, the growth with SK-MEL-5 melanoma is 53.1%; in the assay with UACC-62 melanoma, 76.7%; with LOX IMVI melanoma, 30.7%; with SK-MEL-28 melanoma, 51.1%; in the assay on SK-MEL-2 melanoma it was 81.1%; in the assay with EKVX NSCLC, 68.2%. The growth with SN12C renal was 76.5%; in the assay on UO-31 renal it was 63.3%; in the assay on TK-10 renal it was 98.9%; with ACHN renal it was 71.5%; in the assay on A498 renal, 91.9%; with CCRF-CEM leukemia, 94.3%. In addition, the growth in the assay with MOLT-4 leukemia was 94%.
With `COC1=C[C@]23CCC(=O)N2CCc2cc4c(cc2[C@@H]3[C@@H]1OC(=O)CCCC(C)C)OCO4`, the growth in the assay with HCT-15 colon is 23.1%; in the assay on HT29 colon, 32.2%; in the assay on SNB-75 CNS it was 120%; in the assay with SNB-19 CNS it was 28%; in the assay on U251 CNS, 43.3%; in the assay with PC-3 prostate it was 42.5%. The growth was 25.9% with SK-MEL-5 melanoma; 61% in the assay with UACC-62 melanoma; 7.89% (active) in the assay with LOX IMVI melanoma; 64.4% in the assay on SK-MEL-28 melanoma; 101% in the assay on SK-MEL-2 melanoma; 80.4% in the assay with EKVX NSCLC. Moreover, the growth in the assay on SN12C renal is 104%; in the assay with UO-31 renal, 36.3%; in the assay on TK-10 renal, 66.1%; with ACHN renal it was 32.1%; in the assay on CAKI-1 renal, 48%; with A498 renal, 25%. In addition, the growth was 59.7% in the assay on CCRF-CEM leukemia and 9.63% (active) with MOLT-4 leukemia.
Regarding `CCOC(=O)C1NN(c2ccc(S(N)(=O)=O)cc2)c2nc3nc(-c4cccs4)cc(-c4cccs4)c3c(=O)n21` (stereo unspecified), the growth with HCT-15 colon was 88.5%; in the assay on HT29 colon it was 73.9%; in the assay with SNB-75 CNS, 66.8%; with SNB-19 CNS, 96.4%; in the assay with U251 CNS it was 84.5%; in the assay with PC-3 prostate, 80%. Further, the growth is 75.5% in the assay on SK-MEL-5 melanoma; 74.8% with UACC-62 melanoma; 80.7% with LOX IMVI melanoma; 73.1% with SK-MEL-28 melanoma; 101% with SK-MEL-2 melanoma; 91.8% in the assay on EKVX NSCLC. The growth in the assay on SN12C renal was 90.2%; with UO-31 renal, 82.9%; with TK-10 renal it was 100%; in the assay on ACHN renal, 64.9%; in the assay with CAKI-1 renal, 59.1%; with A498 renal, 120%. In the assay on MOLT-4 leukemia, the growth was 78.7%.

(Values after PubChem BioAssay (NCI).)
